# Assay outcomes: PubChem, several laboratories
# GRIN3A LBD mod: modulates the human NR3A ligand-binding domain. NR3A LBD differential scanning fluorimetry, Tm shift; 0% = protein alone, 100% = glycine-bound protein. Tm shift relative to glycine control, % at 25 µM. 340,000 tested, 2.5% active. AID 1259313;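 active = melting temperature shift of at least 10% of the positive control shift, at one fixed dose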
# HGIII-sPLA2 inh: Blocks human group III sPLA2 activity; Q9NZ20; QFRET BODIPY PC-A2 liposome hydrolysis, fluorescence; inhibition, % at 12.2 µM; 370,000 tested, 0.56% active;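 active = inhibition above mean plus 3 SD of compounds lying within the high and low control bounds, cut at about 19% in these data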;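 also: 0% = median of test compound wells and 100% = no enzyme DMSO wells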
# FAS-TE inh: blocks the thioesterase domain of human fatty acid synthase | inhibition, % at 15 µM | 360,000 tested, 0.67% active | P49327 | recombinant FAS-TE, OMFH fluorogenic substrate, fluorescence endpoint;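 active = compounds whose normalised, plate-corrected inhibition of enzyme fluorescence in the single-dose primary screen is 50% or more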;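 also: 0% = DMSO with enzyme and 100% = substrate without enzyme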
# ADAM17 inh: inhibitors of human ADAM17; P78536; AID 720648; recombinant ADAM17, EDANS/DABCYL FRET peptide cleavage; 370,000 tested, 0.83% active; inhibition, % at 6.95 µM;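 active = inhibition above the mean of compounds lying between control limits plus 3 SD, set per campaign, cut at about 8.5% in these data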;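 also: 0% = DMSO-only wells as the low control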
# Target sequence (P78536 215-824 limits assumed): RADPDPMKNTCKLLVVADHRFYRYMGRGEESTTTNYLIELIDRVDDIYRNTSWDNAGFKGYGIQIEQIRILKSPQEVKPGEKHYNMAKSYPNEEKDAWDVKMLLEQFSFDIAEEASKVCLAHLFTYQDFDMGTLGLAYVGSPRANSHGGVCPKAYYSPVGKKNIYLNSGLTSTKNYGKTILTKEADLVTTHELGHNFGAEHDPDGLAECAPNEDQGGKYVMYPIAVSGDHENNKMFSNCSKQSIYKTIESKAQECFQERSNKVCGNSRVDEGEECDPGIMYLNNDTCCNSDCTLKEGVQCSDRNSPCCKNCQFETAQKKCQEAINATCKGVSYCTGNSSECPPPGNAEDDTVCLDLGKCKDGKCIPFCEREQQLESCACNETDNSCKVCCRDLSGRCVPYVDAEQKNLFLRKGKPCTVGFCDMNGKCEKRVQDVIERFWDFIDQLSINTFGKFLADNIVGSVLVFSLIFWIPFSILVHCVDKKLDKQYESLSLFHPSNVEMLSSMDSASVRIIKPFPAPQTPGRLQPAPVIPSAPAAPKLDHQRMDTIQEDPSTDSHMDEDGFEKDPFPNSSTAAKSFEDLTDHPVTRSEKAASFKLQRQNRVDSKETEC
# ADAM10 inh: ADAM10 inhibition, QFRET primary screen; 370,000 tested, 0.62% active; recombinant ADAM10, EDANS/DABCYL FRET peptide cleavage, 3 h; inhibition, % at 7 µM; O14672;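 active = inhibition above a per-campaign cutoff equal to the mean of compounds falling between control-based bounds plus 3 SD, cut at about 20% in these data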;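 also: 0% = DMSO wells while the 100% control is not disclosed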
# ADAM10 confirm: confirmation of inhibitors of human ADAM10. inhibition, % at 6.95 µM. ADAM10 QFRET peptide cleavage, EDANS fluorescence. 2,100 tested, 1% active. shares compounds with ADAM10 inh;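 active = inhibition above about 20% chosen separately for each screening run, limit read from the data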;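 also: 0% = DMSO wells and 100% = marimastat wells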
# ADAM17 counter: inhibits human ADAM17 in ADAM10 exosite counter-screen; shares compounds with ADAM10 inh; ADAM17 QFRET peptide cleavage, EDANS fluorescence; inhibition, % at 6.95 µM; 2,100 tested, 0.5% active; AID 743214;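 active = mean triplicate inhibition above the solvent-only control wells' mean plus 3 SD, cut at about 12% in these data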;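 also: 0% = DMSO wells and 100% = marimastat wells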
# ADAM10 counter: inhibits human ADAM10 in ADAM17 exosite counter-screen; shares compounds with ADAM17 inh; 2,900 tested, 47% active; recombinant ADAM10, EDANS/DABCYL FRET peptide cleavage, 3 h; inhibition, % at 6.95 µM; AID 743256;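 active = mean inhibition over the triplicate runs exceeds the activity threshold set in the earlier primary screen, cut at about 20% in these data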;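 also: 0% = DMSO wells and 100% = marimastat wells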
# ADAM17 confirm: confirmation of inhibitors of human ADAM17; AID 743257; 2,900 tested, 65% active; shares compounds with ADAM17 inh; recombinant ADAM17, EDANS/DABCYL QFRET peptide cleavage; inhibition, % at 6.95 µM;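 active = mean inhibition across replicates above the hit cutoff set in the primary screen, cut at about 8.5% in these data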;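 also: 0% = DMSO wells and 100% = marimastat wells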
# The depositor's hits bear a star; x = no result given. Most compounds without a hit are left out; they make up all but 4.3% or so of the library.
SMILES,GRIN3A LBD mod,HGIII-sPLA2 inh,FAS-TE inh,ADAM17 inh,ADAM10 inh,ADAM10 confirm,ADAM17 counter,ADAM10 counter,ADAM17 confirm
O=C1NC[C@H](c2ccccc2)OC(=O)[C@H](Cc2ccc(F)cc2)CC/C=C/C[C@H]1CC(=O)N(CCO)Cc1ccccc1,-5,-31,34,17*,24*,3,1,22*,11*
O=C(COCc1ccccc1)NC1CCCCN(Cc2ccc(Cl)cc2)C1=O (configuration not stated),x,-7,x,-1,-4,x,x,x,x
O=C(N[C@H](C(=O)N1CCC[C@H]1C(=O)NC1CCCC1)c1ccccc1)c1ccc(Cl)c(Cl)c1,x,-5,x,-2,-5,x,x,x,x
COC(=O)[C@]12C[C@H](CC(=O)NCC34CC5CC(CC(C5)C3)C4)C(=O)N(Cc3cccc4ccccc34)C1=C[C@H](COCc1ccccc1)O[C@@H]2C,x,-3,x,0,-1,x,x,x,x
Cc1ccc(S(=O)(=O)N2CCC(c3nc4ccccc4o3)CC2)s1,x,-1,x,6,8,x,x,x,x
C#CCN(C[C@@H]1[C@@H](OC(=O)NC2CCCC2)[C@@H](OC(=O)NC2CCCC2)CN(C(=O)OC(C)C)N1C(=O)OC(C)C)S(=O)(=O)c1ccc(C)cc1,x,-19,14,15*,32*,5,3,54*,21*
CCOC(=O)N1CCN(S(=O)(=O)c2ccc(F)c(C(=O)Nc3ccc(C)c(Cl)c3)c2)CC1,-5,-38,31,7,18,x,x,x,x
Clc1ccc(-c2cnc3ccccc3n2)cc1,5,4,2,-6,-20,x,x,x,x
CC(C)Oc1ccc(C(=O)NC2(C(F)(F)F)NC(=O)N(CCCc3ccccc3)C2=O)cc1 (configuration not stated),14*,-22,26,10*,25*,5,1,31*,18*
Cc1ccc(-n2c(SCC(=O)Nc3ccc(OCc4ccccc4)cc3)nnc2-c2ccco2)cc1,x,-7,x,0,-3,x,x,x,x
C=C[C@H]1C(C(=O)OCC)=CC[C@@H](c2ccccc2)N1S(=O)(=O)c1ccc(C)cc1,x,0,23,13*,28*,4,1,16,7
Cc1ccc(S(=O)(=O)Nc2ccc3ccccc3c2)cc1,-5,-65,28,17*,24*,7,2,13,8
COc1ccc(C2CC(O)(c3ccccc3)Oc3c(C)ccc(C)c32)cc1 (configuration not stated),-8,11,26,19*,36*,7,3,18,13*
O=C1C=C(/C=C/C2C=CC=CC2)C[C@@H](c2ccc(Cl)cc2)C1 (some centres not stated),-3,-2,33,13*,27*,6,1,-3,6
COc1ccc(OC)c(S(=O)(=O)N2CCC(C(=O)NCc3cccs3)CC2)c1,x,10,x,2,3,x,x,x,x
CCN(CC)S(=O)(=O)c1ccc(N2CCOCC2)c(NC(=O)c2ccc(OC)c([N+](=O)[O-])c2)c1,0,1,20,-4,-2,x,x,x,x
OC(c1ccccc1)(c1nc(-c2cccc(C(F)(F)F)c2)cs1)C(F)(F)F (configuration not stated),x,-13,35,14*,26*,16,4,35*,19*
Oc1ccc(C[C@H]2CN([C@@H](Cc3cccc(O)c3)CN3CCC[C@@H]3CN3C(=S)NC[C@@H]3Cc3ccccc3)C(=S)N2CC2CCCCC2)cc1,x,-4,-81,14*,31*,9,3,49*,23*
Cc1ccsc1/C=N/NC(=O)c1nnn(-c2nonc2N)c1-c1ccccc1,-3,-7,2,-1,2,x,x,x,x
CCc1ccc(NC(=O)CO/N=C(\C)c2cc3ccccc3o2)cc1,-8,-29,22,13*,24*,6,2,18,13*
COC(=O)[C@]12C[C@H](CC(=O)N3CCC(c4ccccc4)CC3)C(=O)N(Cc3ccc4c(c3)OCO4)C1=C[C@H](C(C)(C)C)O[C@@H]2C,x,-2,x,2,5,x,x,x,x
CC(C)[C@H](N)C(=O)N[C@@H](Cc1ccccc1)C(=O)N1CCC2CCN(S(=O)(=O)c3ccccc3)CC21 (some centres not stated),x,5,x,-1,-4,x,x,x,x
COC(=O)C[C@H]1CC[C@@H]2[C@@H](COc3ccc(NC(=O)c4ccccc4)cc3C(=O)N2C)O1,x,1,x,-2,-3,x,x,x,x
Cc1cccc(C(=O)Oc2ccc(/C=N/O)cc2)c1,-14,-15,-5,0,3,x,x,x,x
C=CCC[C@H](Cc1ccc(F)cc1)C(=O)OC[C@H](Cc1c[nH]c2ccccc12)NC(=O)[C@H](CC=C)CC(=O)N(CCO)Cc1ccccc1,-3,-78,20,12*,24*,17,5,36*,18*
SMILES,GRIN3A LBD mod,HGIII-sPLA2 inh,FAS-TE inh,ADAM17 inh,ADAM10 inh,ADAM10 confirm,ADAM17 counter,ADAM10 counter,ADAM17 confirm
O=C(CSc1nnc(NC(=O)c2ccc(F)cc2)s1)NCc1ccco1,-1,4,-4,-11,-15,x,x,x,x
O=C1c2ccccc2C(=O)N1CCCCN(C(=O)c1cccc([N+](=O)[O-])c1)c1ccc(Cl)cc1,2,-12,34,10*,26*,5,2,30*,14*
O=C(NNc1ccccc1Br)C(O)(c1cccc(C(F)(F)F)c1)c1cccc(C(F)(F)F)c1,32*,-13,26,25*,49*,11,4,52*,23*
Oc1c(C=C2N=c3ccccc3=N2)sc(=S)n1-c1ccccc1,3,4,-17,-1,-4,x,x,x,x
COC(=O)CSc1nnc(-c2cc(-c3ccccc3)n[nH]2)n1N,x,1,x,2,1,x,x,x,x
CCCCCCN1CCN(C2CN(Cc3cn(Cc4ccc(C(F)(F)F)cc4)nn3)S(=O)(=O)C2)CC1 (configuration not stated),x,-19,x,3,-1,x,x,x,x
S=C1NCCN1c1ccc(Cl)cc1,x,7,x,-3,-4,x,x,x,x
O=C(Nc1ccc(Br)cc1)Nc1ccccc1F,5,-6,-3,-2,6,x,x,x,x
COc1ccccc1CN(C)C(=O)c1cc(C)nc2ccccc12,0,-1,-6,2,-5,x,x,x,x
C/C(=N\N=C(/N)SC1CC(=O)N(c2ccccc2)C1=O)c1cccs1 (configuration not stated),-2,-52,-1,8.6*,22*,2,0,15,12*
